Where “and” joins values, the source holds several entries; their conditions need not be identical. Identical values can stand only once. The campaign covered roughly 260,000 compounds. About 1,500 (0.58%) were called active. Another 5% or so got no clear call; they are omitted.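 The calls were made as follows: active = inhibition above a set limit at one or more doses, reproduced on every date tested; inconclusive = results disagree between test dates, or hit never tested in dose response; inactive = the rest.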 Only a sample is shown. Measured potencies and affinities stand elsewhere.

The results in this text go back to PubChem BioAssay AID1117319 (Southern Research Institute, 2015).

The target of this experiment is Virion infectivity factor (Human immunodeficiency virus type 1 group M subtype B (isolate BH10)) + Virion infectivity factor (Human immunodeficiency virus type 1 group M subtype B (isolate BRU/LAI)) + Virion infectivity factor (Human immunodeficiency virus type 1 group M subtype B (isolate PCV12)) + Virion infectivity factor (Human immunodeficiency virus type 1 group M subtype B (isolate HXB2)) + DNA dC->dU-editing enzyme APOBEC-3G (Homo sapiens) (UniProt P69720+P69721+P69722+P69723+Q9HC16). Kind of experiment: HIV-1 Vif–A3G interaction blockers – biochemical, TR-FRET, GST-Vif 1-94, biotin-A3G peptide, dose response retest, primary screen (AID 1117319).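 Also: Vif residues 1-94 fused to GST binding biotinylated APOBEC3G peptide 110-148; 0% = full assay without inhibitor and 100% = GST in place of GST-Vif.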 As to conditions: TR-FRET GST-Vif / biotin-A3G peptide binding; stronger effect = higher value.
The inhibition is the drop in the measured response relative to a control, in per cent. On to `O=S(=O)(NCCN1CCN(S(=O)(=O)c2ccccc2F)CC1)c1ccccc1F`, for which the inhibition was 1.35% (inactive). To `O=C1NC(=O)/C(=C\c2cn(CC(=O)N3CCOCC3)c3ccccc23)S1` belongs -3.19% (inactive); to `O=C(COC(=O)/C=C/c1cc(Br)ccc1F)Nc1ccc2[nH]c(=O)[nH]c2c1`, -2.89% (inactive). Next, `Cc1cccc(N2CC(C(=O)O)CC2=O)c1` (stereo not given): -2.42% (inactive). To `Cc1ccc(SCC(=O)Nc2nnc(-c3ccco3)o2)cc1` belongs 6.62% (inactive); to `CC(=O)Nc1ccc(N=Cc2c(O)c3ccccc3oc2=O)cc1`, -14.5% (inactive).

Regarding `Cc1ccc(-c2oc3ncnc(N)c3c2-c2ccc(C)cc2)cc1`, the inhibition is -8.91% (inactive). Regarding `COc1ccc(-c2oc3ncnc(N)c3c2-c2ccccc2)cc1`, the inhibition is -1.94% (inactive). To `Cc1c(NC(=O)COc2ccc(C(C)C)cc2)c(=O)n(-c2ccccc2)n1C` belongs -8.62% (inactive); to `CCCCCCC(O)(c1ccccc1)C(CN1CCOCC1)c1ccccc1` (stereo not given), 0.34% (inactive); to `CCc1noc(C)c1C(=O)Nc1ccc(F)c(F)c1`, -2.68% (inactive).

With `Cc1noc(N)c1C(=O)Nc1ccc(F)c(Cl)c1`, the inhibition is -9.43% (inactive). Next, `Cc1nc2scc(-c3ccc(Cl)cc3)c2c(=O)o1`: 19.2% (inactive); `CCOc1ccc(C(=O)COc2ccc(NC(C)=O)cc2)cc1`: 6.05% (inactive). `CCOC(=O)C1=c2s/c(=C\c3cccnc3)c(=O)n2C(N)=C(C(=O)OC)C1c1cccnc1` (stereo not given): the inhibition was -8.08% (inactive). Next, `CCOC(=O)C1=C(C)NC(C)=C(C(=O)OCC)C1c1ccco1`: 22.4% (inactive); `CCOC(=O)C1=C(N)n2c(s/c(=C/c3ccccc3)c2=O)=C(C(=O)OCC)C1c1ccccc1` (stereo not given): -3.94% (inactive). Next, `CCOC(=O)C1=C(N)n2c(s/c(=C\c3cccs3)c2=O)=C(C(=O)OCC)C1c1cccs1` (stereo not given): -6.07% (inactive) and -0.48% (inactive); `CCOC(=O)C1=c2s/c(=C\c3ccncc3)c(=O)n2C(N)=C(C(=O)OC)C1c1ccncc1` (stereo not given): -6.47% (inactive); `CCOC(=O)C1=C(N)n2c(s/c(=C\c3ccncc3)c2=O)=C(C(=O)OCC)C1c1ccncc1` (stereo not given): -12.8% (inactive). To `Cc1cc(SCC(=O)OC(C)C(=O)N(C)c2ccccc2)nc2ccccc12` (stereo not given) belongs -7.66% (inactive); to `COC(=O)c1ccc(CNC(=O)Cn2nnnc2CN(C)C(C)C)cc1`, -4.98% (inactive). Turning to `COCCNC(=O)CSc1cc(-c2ccccc2)c2ccc(OC)cc2n1`, the inhibition was -24.8% (inactive).

As to `COc1ccccc1CNC(=O)c1ccc(OC(C)C)cc1`, the inhibition was -1.85% (inactive). Regarding `O=C(NCc1cccnc1)c1nn2cccnc2c1Cl`, the inhibition was 14.7% (inactive).
